Data from PubChem BioAssay AID493168 (National Center for Advancing Translational Sciences (NCATS), 2011).
Results filed as inconclusive are left out. Entries that show only a call come without a potency. Calls of active or inactive are those of the source. The call rests on the fitted dose curve; in most records, active means well fitted inhibition curve with a large enough effect; inconclusive means small, poorly fitted or top-dose-only effect, or effect the other way; inactive means flat fitted curve, though single readings scatter.

Target: Ubiquitin carboxyl-terminal hydrolase 2 (Homo sapiens) (UniProt O75604)
Assay: Confirmation Assay for Inhibitors of Ubiquitin-specific Protease USP2a Using CHOP2 as the Reporter; further: nearly all actives have a fitted effect of over 55% in size
Conditions: USP2 core, Ub-CHOP2 coupled reporter fluorescence; series mostly up to 38.3 µM
Description: NIH Molecular Libraries Probe Centers Network [MLPCN] NIH Chemical Genomics Center [NCGC] MLSCN Grant: XO1-MH079852-01 PI Name: Nicholson, Ben. Progenra Inc, Malvern, PA NCGC Assay Overview: Homeostasis of cellular proteins is maintained through a combination of synthesis and degradation. The pathway that accounts for the majority of protein degradation is the ubiquitin-proteasomal pathway. Ubiquitin (Ub) is highly conserved in all cells and the generation of a multi-Ub chain typically targets proteins for degradation by the proteasome. However, ubiquitination is highly reversible and dynamic. Deubiquitination, the reverse process, is catalyzed through the action of enzymes referred to as isopeptidases or deubiquitinating enzymes (DUBs). This group of enzymes is collectively responsible for maintaining adequate pools of free ubiquitin and regulating the ubiquitination status of cellular proteins. The class of DUBs referred to as the ubiquitin-specific proteases (USP) family functions endoproteolytically to cleave Ub chains from a wide range of protein substrates. USP2a deubiquitinates fatty acid synthase (FASN) which has recently been identified as an emerging oncology target. To identify inhibitors of USP2a a cell-free assay was employed. […] The reporter enzyme chosen is an […] called CHOP2, which is activated when the Ub is cleaved by USP2. The free and now activated reporter can subsequently act on its reporter substrate. Thus, this coupled assay gives a fluorescent read-out at excitation/emission wavelengths of 485/531. The assay was developed by Progenra, Inc. and has been licensed for sale by LifeSensors, Inc. as Ub-CHOP2-Reporter-Kit (#PR1101).
NCGC Assay Protocol Summary: The assay buffer, prepared fresh at the day of the assay, contains 20mM Tris-HCl pH 8.0, 2mM CaCl2, 2mM beta-Mercaptoethanol, 0.05% CHAPS. 3ul of 20nM (10nM final) USP2 core, which is stored on ice, is dispensed into a medium-binding black solid Kalypsys 1,536 well plate using the Kalypsys dispenser. The assay plate is then pinned with 23nL compound with the Kalypsys pintool in columns 5-48. The controls are pinned as follows: column 1 two-fold dilutions of 2M NEM in duplicate; column 2 2M NEM (final concentration 38.2mM); column 3&4 DMSO. The assay plate is incubated at RT for 30min. Subsequently, 1.5uL of 100nM (25nM final) Ub-CHOP2 and 1.5uL of 100nM (25nM final) Reporter Substrate (both stored on ice and protected from light) were dispensed into the plate using the Kalypsys dispenser. Plates were read after 60min RT incubation on a ViewLux (Perkin Elmer) plate reader using the following wavelengths Ex 485nm /Em 531nm. Data were normalized to the to AC100 inhibition (NEM). Concentration-response curves were fitted to the normalized data and the concentration-response curves were then classified based on curve quality (r2), response magnitude and degree of measured activity. The time zero reading was used to flag fluorescence artifacts. Keywords: ubiquitination, deubiquitination, proteases, profluorescent, MLSMR, MLPCN, NIH Roadmap, qHTS, NCGC
Potency means the concentration at half of the fitted maximal effect.

Chain of Ubiquitin carboxyl-terminal hydrolase 2 (Homo sapiens) (O75604 whole entry, looked up): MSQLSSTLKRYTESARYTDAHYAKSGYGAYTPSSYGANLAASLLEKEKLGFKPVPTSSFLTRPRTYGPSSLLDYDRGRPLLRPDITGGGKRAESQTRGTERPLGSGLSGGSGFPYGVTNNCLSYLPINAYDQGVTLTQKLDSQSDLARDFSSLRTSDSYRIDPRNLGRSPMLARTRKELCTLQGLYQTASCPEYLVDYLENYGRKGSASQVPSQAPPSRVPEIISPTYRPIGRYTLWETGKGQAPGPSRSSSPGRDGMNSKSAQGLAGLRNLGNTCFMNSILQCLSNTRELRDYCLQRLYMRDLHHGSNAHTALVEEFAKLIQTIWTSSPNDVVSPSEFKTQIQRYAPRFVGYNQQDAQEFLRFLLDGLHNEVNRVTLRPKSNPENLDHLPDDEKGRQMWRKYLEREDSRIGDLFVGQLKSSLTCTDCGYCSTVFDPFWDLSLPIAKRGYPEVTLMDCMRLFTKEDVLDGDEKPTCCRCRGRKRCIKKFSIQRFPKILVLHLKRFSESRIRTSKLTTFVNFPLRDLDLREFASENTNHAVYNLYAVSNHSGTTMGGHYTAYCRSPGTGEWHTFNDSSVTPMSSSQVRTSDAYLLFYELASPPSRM

| SMILES | Potency |
| --- | --- |
| O=C(NC12CC3CC(CC(C3)C1)C2)C1=COCCO1 | inactive |
| CCOc1ccc2[nH]c(=O)c(CN(CCc3ccccc3)C(=O)c3cnccn3)cc2c1 | inactive |
| O=C(c1ccccc1)N1CCN(C(=O)N2CCCCC2)CC1 | inactive |
| CC(C)c1ccc(C2=C(O)c3ccccc3C(=O)C2=O)cc1 | inactive |
| CCc1cc2c(=O)c(-n3cnc4ccccc43)coc2cc1O | inactive |
| CN(C)S(=O)(=O)c1cccc(NC(=S)NNC(=O)c2cc3ccccc3cc2O)c1 | inactive |
| O=S(=O)(c1cc(Cl)ccc1Cl)N1CCNCC1 | inactive |
| c1coc(CNC2CCCCCCC2)c1 | inactive |
| CC(=O)c1ccc(NC(=O)CC(NCCC2=CCCCC2)C(=O)O)cc1 (stereo not given) | inactive |
| O=C(NC1CCCCC1)C(c1ccco1)N(Cc1ccco1)C(=O)c1ccco1 (stereo not given) | inactive |
| CCCOc1ccc(/C=C2\SC(=S)N(CC3CCCO3)C2=O)cc1 (stereo not given) | inactive |
| FC(F)Sc1ccc(NC(=S)NC2CCCCC2)cc1 | inactive |
| Cc1cc(C)n2cc(CSc3nnnn3-c3ccccc3C)nc2n1 | inactive |
| CCCSCCCNC(=O)CC1Oc2ccccc2NC1=O (stereo not given) | inactive |
| C#CCOCCOCCOCCNc1nc(N2CCN(C(=O)CCCCCCCCCCNC(=O)[C@@H](CCSC)n3cc(CCO)nn3)CC2)nc(N2CCN(C(=O)CCCCCCCCCCNC(=O)[C@H](CCCN=C(N)N)n3cc(C[C@@H](C)CC)nn3)CC2)n1 | 13.1 µM (active) |
| COc1cc(C(c2c(C)[nH][nH]c2=O)c2c(C)[nH][nH]c2=O)ccc1OCc1ccc([N+](=O)[O-])cc1 | inactive |
| CN(C)S(=O)(=O)c1ccc(C(=O)NCCN=C2NS(=O)(=O)c3ccccc32)cc1 | inactive |
| O=c1/c(=C/c2ccco2)sc2n1CN(c1cccc(Br)c1)CN=2 | inactive |
| COc1cc2cc(CN(CCN3CCCC3)C(=O)Nc3ccc(F)cc3)c(=O)[nH]c2cc1OC | inactive |
| c1coc(CNc2nc(-c3cccs3)cs2)c1 | inactive |

| SMILES | Potency |
| --- | --- |
| Cc1ccc(NC(=O)CSc2nc(O)cc(=O)n2-c2ccc(C)cc2)cc1 | inactive |
| Cc1ccc(N2CCN(C(=O)CCc3nc4ccccc4[nH]3)CC2)c(C)c1 | inactive |
| COC(=O)c1cc2sc(Cl)cc2n1Cc1nc(-c2ccccc2)oc1C | inactive |
| Cn1c(SCc2nc3ccccc3s2)nnc1-c1cccs1 | inactive |
| CCC(C)(C)n1nnnc1C(c1ccc(C)cc1)N1CCCC1 (stereo not given) | inactive |
| COc1ccc(CC(=O)c2ccccc2C(=O)O)cc1 | inactive |
| CC1CCCCC1NC(=O)CSCC(=O)O (stereo not given) | inactive |
| N#Cc1cc(Sc2ccccn2)c(Sc2ccccn2)cc1C#N | inactive |
| COc1cccc(-c2csc3nnc(SCC(=O)NCc4cccs4)n23)c1 | inactive |
| COc1ccc(NC(=O)CSc2nnc(-c3ccccc3Cl)n2Cc2ccco2)c(OC)c1 | inactive |
| O=C(OCc1ccccc1)C1CCCN1C(=O)c1cccs1 (stereo not given) | inactive |
| CC(C)(C)[C@H]1COC(=O)[C@@H](Cc2ccc(F)cc2)C/C=C\C[C@@H](CC(=O)N[C@@H](CO)Cc2ccccc2)C(=O)N1 | inactive |
| CS(=O)(=O)c1ccc(C(=O)Nc2nc(-c3ccco3)c(-c3ccco3)s2)cc1 | inactive |
| O=C1Nc2ccccc2SC(c2ccccc2)C1O (stereo not given) | 13.1 µM (active) |
| CN1CCN(CCC(=O)N/N=C/c2cc([N+](=O)[O-])ccc2O)CC1 | inactive |
| O=C(CCN1C(=O)/C(=C\c2ccco2)SC1=S)Nc1ccc(C(=O)O)c(O)c1 | 13.1 µM (active) |
| O=C(NCCC1=CCCCC1)C1CCCN(S(=O)(=O)c2cnc[nH]2)C1 (stereo not given) | inactive |
| COc1ccc(CCNC(=O)Cc2cc(=O)[nH]c(=O)[nH]2)cc1OC | inactive |
| COCCN1Cc2cccc(C(=O)N3CCN(c4cc(C)ccc4C)CC3)c2C1=O | inactive |
| O=S(=O)(Nc1cccc(-c2cn3c(n2)SCC3)c1)c1ccc(F)cc1F | inactive |
